A selection: hits, their analogues and other compounds. The true share with any hit is near 9%.
G9a block: qHTS Assay for Inhibitors of Histone Lysine Methyltransferase G9a. actives 8.8% (n = 350,000). AID 504332, 2011. Potency, µM (highest dose often 102 µM), most hits filed as inhibitors. G9a H3K9 monomethylation, AlphaScreen, 2 h; also: nearly all actives have a fitted effect of over 75% in size
Target sequence (Q96KQ7 913-1193 limits assumed): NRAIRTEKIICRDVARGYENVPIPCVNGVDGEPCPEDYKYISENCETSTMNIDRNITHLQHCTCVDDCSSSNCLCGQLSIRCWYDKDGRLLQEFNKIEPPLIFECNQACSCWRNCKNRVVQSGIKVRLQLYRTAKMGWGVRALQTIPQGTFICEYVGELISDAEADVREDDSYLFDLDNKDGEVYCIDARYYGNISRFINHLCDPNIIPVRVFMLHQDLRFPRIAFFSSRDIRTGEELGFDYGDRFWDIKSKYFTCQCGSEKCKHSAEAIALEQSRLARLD
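Compounds were preincubated with 20 nM G9a for 15 min, after which biotinylated H3K9 peptide (500 nM) and SAM (20 uM) started a 2 h room-temperature reaction. Monomethylated product was quantified by antibody-based AlphaScreen chemiluminescence.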
HP1b binding inh: HTS for Inhibitors of HP1-beta Chromodomain Interactions with Methylated Histone Tails. AlphaScreen HP1-beta / biotin-H3K9me3 peptide binding. actives 0.56% (n = 390,000). Potency, µM (doses to about 114 µM), usual class: inhibitors; also: nearly all actives have a fitted effect of over 70% in size
Target sequence (P83916 whole entry, looked up): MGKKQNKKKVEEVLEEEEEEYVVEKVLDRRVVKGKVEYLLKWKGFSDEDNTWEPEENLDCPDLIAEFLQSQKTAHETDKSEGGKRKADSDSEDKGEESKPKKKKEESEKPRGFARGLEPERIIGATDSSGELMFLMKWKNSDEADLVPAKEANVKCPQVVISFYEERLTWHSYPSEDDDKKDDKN
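HP1-beta protein (50 nM final) preincubated 30 min at room temperature with biotinylated H3(1-18)K9me3 peptide (50 nM) in PBS pH 7.4, 0.01% Tween-20, then compound added for 30 min. AlphaScreen streptavidin donor/nickel chelate acceptor beads (10 ug/mL final), 30 min dark, luminescence read.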
BAZ2B block: qHTS Assay for Inhibitors of BAZ2B. actives 4.4% (n = 360,000). Potency, µM (titrated, usually from 114 µM), actives largely listed as inhibitors. AlphaScreen BAZ2B-H3K14Ac peptide displacement. Bromodomain adjacent to zinc finger domain protein 2B (Homo sapiens), Q9UIF8. AID 504333, 2011; also: nearly all actives have a fitted effect of over 60% in size
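Multi-concentration screen (max 110 uM) measuring displacement of acetylated histone H3 peptide from BAZ2B by AlphaScreen, using 50 nM protein, 50 nM peptide and 10 ug/mL streptavidin donor plus Ni-chelate acceptor beads.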
ALOX12 inh: Primary qHTS assay for inhibitors of human arachidonate 12S-lipoxygenase (ALOX12): Round 2; Polyunsaturated fatty acid lipoxygenase ALOX12 (Homo sapiens), P18054; purified 12hLO, xylenol orange hydroperoxide absorbance; Potency, µM (top dose mostly 108 µM), usual class: inhibitors; actives 1.1% (n = 580,000)
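Purified human 12hLO (150 nM final) in 25 mM Hepes, 0.01% Triton X-100, pH 7.0 was preincubated 15 min at room temperature with compound. Then 40 uM arachidonic acid was added, 30 min. Hydroperoxide was read by Fe-XO absorbance ratio 573/405 nm.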
JMJD2A Tudor inh: qHTS Assay for Inhibitors of JMJD2A-Tudor Domain; Lysine-specific demethylase 4A (Homo sapiens), O75164; AlphaScreen JMJD2A-Tudor / H3K4me3 peptide binding; Potency, µM (highest dose often 114 µM), actives largely listed as inhibitors; actives 4.4% (n = 390,000); also: nearly all actives have a fitted effect of over 50% in size
PLK1 PBD block: qHTS for Inhibitors of PLK1-PDB (polo-like kinase 1 - polo-box domain): Primary Screen | Serine/threonine-protein kinase PLK1 (Homo sapiens), P53350 | Potency, µM, usual class: inhibitors | actives 2.8% (n = 360,000) | Plk1 PBD binding of FITC phosphopeptide, fluorescence polarization; also: series mostly up to about 57 µM; nearly all actives have a fitted effect of over 65% in size
Numbers stand for hits; . = inactive; ? = inconclusive; / = no result given; [ ] = remark or other dose. Calls follow the shape of the dose curve; as a rule, active = well fitted curve in the direction sought with a large enough effect; inconclusive = small, poorly fitted or top-dose-only effect, or another doubt; inactive = no such curve, though single readings can be large; an effect the other way counts as inactive or inconclusive.

SMILES | G9a block | HP1b binding inh | BAZ2B block | ALOX12 inh | JMJD2A Tudor inh | PLK1 PBD block
CNC(=O)NC(=O)C(NC1CCCc2ccccc21)c1ccccc1 (configuration not stated) | ? | . | . | . | . | .
Cc1cn([C@H]2C[C@H](F)[C@@H](CO)O2)c(=O)[nH]c1=O | / | / | / | .[22.9 µM] | / | /
CSc1nnc2c3c4c(sc3nc(-n3nc(C)cc3C)n12)COC(C)(C)C4 | . | . | . | . | .[11.4 µM] | 3.36µM
COc1ccc(N2CCC(CNC(=S)Nc3cc(C)ccc3C)C2)cc1 (configuration not stated) | ? | ? | 32µM | ? | 40µM | ?
O=C(COC(=O)CCc1nc2ccccc2n1-c1ccccc1)Nc1ccc(N2CCCCC2)cc1 | 10µM | . | ? | . | . | .
CCOC(=O)c1c(NC(=O)c2cc(-c3cccc(Cl)c3)on2)sc(C)c1C | 13µM | . | . | . | . | /
COc1ccc(-c2oc(=O)c3cc(OC)c(OC)cc3c2C#CCCCO)cc1 | / | . | / | . | . | .
O=[N+]([O-])c1[nH]cnc1/C=C/c1ccccc1 | . | . | . | . | . | .
CC1CCN(CCCCOc2ccccc2[N+](=O)[O-])CC1 | ? | ? | ? | ? | 4.47µM | .
COc1ccc(NC(=S)NCCCc2ccccc2)cc1 | . | . | . | ? | ? | ?
CC(C)(C)c1ccc(S(=O)(=O)N2CCSC2)cc1 | . | . | . | . | . | .
O=C(N/N=C/c1ccc2nccnc2c1)c1ccccc1O | . | / | . | . | / | /
COc1ccc(-c2c(=O)n(OC)c3ccccc3[n+]2[O-])cc1OC | 32µM | . | . | . | . | ?
Cc1cc(=O)oc2cc(OCC(=O)N(C)Cc3ccccc3Br)ccc12 | / | / | / | . | / | /
COCCNC(=O)c1cccc2c1-c1ccccc1C2=O | . | . | . | . | . | .
COc1ccc2c3c(n(C)c2c1)[C@@H](CO)N(C)CC31CN(C(=O)CN2CCOCC2)C1 | / | / | / | . | / | /
O=C1/C(=C\c2ccccc2)SC(=S)N1CCC(=O)N1CCCCC1CCO (configuration not stated) | ? | . | ? | . | . | .
CCCSc1ccc(C(=O)CCN(C)C)cc1 | / | / | / | 32µM | / | /
CN(C)CCNc1ncnc2c1ncn2[C@H]1CN(Cc2ccncc2)C[C@@H](CO)O1 | / | / | / | . | / | .
CCOc1cc(/C=C/C(=O)c2ccc(OC(F)F)cc2)cc(Cl)c1OC | / | / | / | . | / | /
CCOC(=O)c1c(-c2ccc(C)cc2)csc1NC(=O)CCN1CC(C)OC(C)C1 (configuration not stated) | ? | 35µM | 22µM | ? | 8.9µM | .
Cc1cc(C[n+]2ccccc2)c(C)cc1C[n+]1ccccc1 | / | / | / | . | / | /
O=C(COC(=O)/C=C/c1ccc(Br)o1)Nc1ccccc1F | ? | / | 56µM | / | / | /
Cc1ccc(S(=O)(=O)Nc2cc(NC(=O)CN3CCOCC3)ccc2Cl)cc1 | ? | . | 79µM | . | . | .
O=S(=O)(c1ccc(=S)[nH]c1)N1CCCCC1 | 0.79µM | . | . | . | . | ?
SMILES | G9a block | HP1b binding inh | BAZ2B block | ALOX12 inh | JMJD2A Tudor inh | PLK1 PBD block
CC(C)c1ccc(-c2nn(-c3ccccc3)cc2C2C(C#N)=C(N)OC3=C2C(=O)CC(C)(C)C3)cc1 (configuration not stated) | ? | . | . | . | . | .
CCCn1nc(S(=O)(=O)N2CCCCC2)c(C(=O)OCC)c1C | / | / | / | 6.3µM | / | /
Cc1ccc(S(=O)(=O)n2ccc(OC(=O)c3cccs3)n2)cc1 | .[12.7 µM] | . | . | . | . | .
COc1ccc(OCCCn2ccnc2)cc1 | .[2.33 µM] | 16µM | 22µM | / | 0.89µM | .
CCOC(=O)CN1NC2(CCC(C(C)(C)C)CC2)NC1=S (configuration not stated) | .[12.7 µM] | . | ? | ? | 40µM | .
CC(/C=C/c1ccco1)=N\NC(=O)CNc1ccc2ccccc2c1 | 5.6µM | . | 35µM | . | ? | .
COc1cccc(CN(C)C(=O)CNC(=O)c2ccc(-c3ccccc3)cc2)c1OC | 45µM | . | . | . | . | .
Cc1noc(C)c1S(=O)(=O)N(CC(=O)O)c1ccc2c(c1)OCO2 | . | . | . | . | . | .
Cc1nn(Cc2ccc(F)cc2)c(C)c1NC(=O)c1cc(-c2ccco2)on1 | 56.2µM | . | . | . | . | .
Cc1ccc(OCCCN2CCOCC2)cc1 | 40µM | ? | ? | . | 10µM | .
CSc1cccc(NC(=O)CCc2ncc(-c3ccc(F)cc3)o2)c1 | / | / | / | . | / | /
C(#Cc1ccccc1)CN1CCOCC1 | . | . | . | ? | . | .
COc1ccc(NCc2cccn2-c2nnc(N3CCCCCC3)s2)cc1 | ? | ? | . | . | 44.7µM | /
COc1ccccc1NC(=O)Cn1cnc2sc(C(=O)NCc3ccco3)c(C)c2c1=O | .[12.7 µM] | . | . | . | . | .
COc1ccc(NC(=O)c2cc(-c3ccco3)on2)cc1OC | 50.1µM | . | . | . | . | .
CCOC(=O)C1=CN(Cc2cccc(-c3ccc4c(c3)OCO4)c2)S(=O)(=O)N(C)C1C (configuration not stated) | / | . | / | . | . | .
COc1ccc(S(=O)(=O)N2CCc3ccccc32)cc1C(=O)NCCc1ccc(S(N)(=O)=O)cc1 | / | . | / | . | . | .
COc1ccc(NC(=O)CC2C(=O)N(c3ccc(OC)cc3)C(=O)N2C(C)C)cc1 (configuration not stated) | 56µM | . | ? | . | . | .
O=C(Nc1ncn[nH]1)c1ccc(Cl)cc1Cl | ? | . | 50µM | . | . | .
O=C(Nc1ccon1)c1sc2cccc(F)c2c1Cl | / | / | / | . | / | /
O=c1c2ccccc2c(-c2n[nH]c(=S)o2)nn1Cc1ccccc1 | 4µM | . | . | ? | ? | ?
CCCCCc1cc(=O)oc2c(C(CCN3CCCC3)c3ccc(N(C)C)cc3)c(OC)cc(OC)c12 (configuration not stated) | ? | ? | 8.9µM | . | 11µM | .
COc1ccc(N2CCN(c3c(S(=O)(=O)c4ccccc4)cnc4ccc(OC)cc34)CC2)cc1 | 8.9µM | ? | ? | . | ? | .
O=C(O)COc1ccccc1/C=N/NC(=O)CSc1nc2ccccc2c(=O)n1-c1ccc(Cl)cc1 | ? | . | 56µM | . | ? | .
CN(C)c1ccc(C(CNC(=O)COc2ccc(Cl)cc2)N2CCCC2)cc1 (configuration not stated) | 50µM | . | 35µM | . | . | .
SMILES | G9a block | HP1b binding inh | BAZ2B block | ALOX12 inh | JMJD2A Tudor inh | PLK1 PBD block
Cc1ccc(-c2cc3ncc4c(n3n2)-c2cc(Cl)ccc2OC4)cc1 | . | . | . | . | . | /
COc1cc(C(=O)Nc2ccc3nc4n(c(=O)c3c2)CCCC4)ccc1Br | . | . | . | . | . | .
COc1ccc(NC(=O)c2ccccc2SC)c(OC)c1 | 18µM | . | . | . | . | .
CCOC(=O)[C@]12CCC=C1N(Cc1cccc3ccccc13)C(=O)[C@H](CC(=O)NCc1ccc(C)o1)C2 | / | / | / | . | / | .
CCOC(=O)C1=C(C)NC(=O)NC1C (configuration not stated) | .[12.7 µM] | . | . | . | . | .
C=CCOC(=O)COc1ccc2c(C)c(C)c(=O)oc2c1 | . | . | . | . | . | .

High-throughput results from PubChem BioAssay.
